The supplement of paper PMC11732987, “Enantioselective OTUD7B fragment discovery through chemoproteomics screening and high-throughput optimisation” (Communications Chemistry, 2025)

Assays:
Test in all cases: log2 ratio of Biotin-Ahx-Ub-VS probe labelling (fragment/DMSO); higher = less target engagement (more negative = stronger competition), active = hit call of the paper (q ≤ 0.05, log2 ratio ≤ -1)
Conditions in all cases: compound concentration: 200 uM; treatment time: 3 h
USP42 = target: T1, USP42 (UniProt Q9H9J4)
T1 sequence (whole entry): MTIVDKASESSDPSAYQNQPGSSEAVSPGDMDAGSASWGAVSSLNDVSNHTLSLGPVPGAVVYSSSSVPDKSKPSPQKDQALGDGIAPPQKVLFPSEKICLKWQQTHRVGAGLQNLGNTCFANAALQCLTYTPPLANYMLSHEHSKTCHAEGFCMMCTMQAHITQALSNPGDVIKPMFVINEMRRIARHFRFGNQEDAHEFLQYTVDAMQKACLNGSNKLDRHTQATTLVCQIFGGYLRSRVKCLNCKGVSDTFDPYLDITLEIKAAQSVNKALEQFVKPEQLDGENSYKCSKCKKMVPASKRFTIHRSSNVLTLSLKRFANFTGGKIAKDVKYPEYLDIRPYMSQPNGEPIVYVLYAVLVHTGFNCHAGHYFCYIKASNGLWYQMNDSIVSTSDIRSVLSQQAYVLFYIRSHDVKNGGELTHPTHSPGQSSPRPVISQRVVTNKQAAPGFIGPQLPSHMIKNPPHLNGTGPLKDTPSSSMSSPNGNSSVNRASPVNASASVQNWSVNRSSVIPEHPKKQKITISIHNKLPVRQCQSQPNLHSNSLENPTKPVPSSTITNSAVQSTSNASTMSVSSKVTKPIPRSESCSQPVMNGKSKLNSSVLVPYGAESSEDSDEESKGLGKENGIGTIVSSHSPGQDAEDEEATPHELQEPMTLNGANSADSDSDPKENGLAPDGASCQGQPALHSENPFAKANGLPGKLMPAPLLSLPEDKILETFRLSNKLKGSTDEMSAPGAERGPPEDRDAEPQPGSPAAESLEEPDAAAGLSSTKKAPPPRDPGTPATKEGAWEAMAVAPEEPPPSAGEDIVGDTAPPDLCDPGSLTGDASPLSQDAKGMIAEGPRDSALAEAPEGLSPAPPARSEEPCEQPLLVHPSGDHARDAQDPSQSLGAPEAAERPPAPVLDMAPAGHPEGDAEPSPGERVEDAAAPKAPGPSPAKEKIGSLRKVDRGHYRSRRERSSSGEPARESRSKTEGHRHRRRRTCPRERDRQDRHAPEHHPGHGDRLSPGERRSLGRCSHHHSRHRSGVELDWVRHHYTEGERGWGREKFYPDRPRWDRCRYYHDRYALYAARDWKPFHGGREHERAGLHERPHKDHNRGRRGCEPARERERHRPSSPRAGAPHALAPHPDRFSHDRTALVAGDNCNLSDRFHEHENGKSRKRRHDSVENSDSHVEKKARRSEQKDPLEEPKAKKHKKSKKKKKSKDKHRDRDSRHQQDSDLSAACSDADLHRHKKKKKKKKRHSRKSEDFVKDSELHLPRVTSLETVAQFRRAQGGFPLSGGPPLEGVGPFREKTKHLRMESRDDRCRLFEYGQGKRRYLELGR
Summary of the method: (§1)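 The table lists average log2 ratios of fragment over vehicle, from an unpaired t-test on global-median-normalised Spectronaut label-free quantities. Proteins with ≥2 unique peptides were used. Samples were HEK293T lysate (495 µg) treated in triplicate with fragment at 200 µM or vehicle for 3 h, then with Biotin-Ahx-Ub-VS (0.5 µM final) for 1 h, with labelled DUBs NeutrAvidin-enriched and run by diaPASEF LC-MS/MS.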

USP46 = USP46 (UniProt P62068)
Summary of the method: as §1

USP47 = target: T2, USP47 (UniProt Q96K76)
T2 sequence (whole entry): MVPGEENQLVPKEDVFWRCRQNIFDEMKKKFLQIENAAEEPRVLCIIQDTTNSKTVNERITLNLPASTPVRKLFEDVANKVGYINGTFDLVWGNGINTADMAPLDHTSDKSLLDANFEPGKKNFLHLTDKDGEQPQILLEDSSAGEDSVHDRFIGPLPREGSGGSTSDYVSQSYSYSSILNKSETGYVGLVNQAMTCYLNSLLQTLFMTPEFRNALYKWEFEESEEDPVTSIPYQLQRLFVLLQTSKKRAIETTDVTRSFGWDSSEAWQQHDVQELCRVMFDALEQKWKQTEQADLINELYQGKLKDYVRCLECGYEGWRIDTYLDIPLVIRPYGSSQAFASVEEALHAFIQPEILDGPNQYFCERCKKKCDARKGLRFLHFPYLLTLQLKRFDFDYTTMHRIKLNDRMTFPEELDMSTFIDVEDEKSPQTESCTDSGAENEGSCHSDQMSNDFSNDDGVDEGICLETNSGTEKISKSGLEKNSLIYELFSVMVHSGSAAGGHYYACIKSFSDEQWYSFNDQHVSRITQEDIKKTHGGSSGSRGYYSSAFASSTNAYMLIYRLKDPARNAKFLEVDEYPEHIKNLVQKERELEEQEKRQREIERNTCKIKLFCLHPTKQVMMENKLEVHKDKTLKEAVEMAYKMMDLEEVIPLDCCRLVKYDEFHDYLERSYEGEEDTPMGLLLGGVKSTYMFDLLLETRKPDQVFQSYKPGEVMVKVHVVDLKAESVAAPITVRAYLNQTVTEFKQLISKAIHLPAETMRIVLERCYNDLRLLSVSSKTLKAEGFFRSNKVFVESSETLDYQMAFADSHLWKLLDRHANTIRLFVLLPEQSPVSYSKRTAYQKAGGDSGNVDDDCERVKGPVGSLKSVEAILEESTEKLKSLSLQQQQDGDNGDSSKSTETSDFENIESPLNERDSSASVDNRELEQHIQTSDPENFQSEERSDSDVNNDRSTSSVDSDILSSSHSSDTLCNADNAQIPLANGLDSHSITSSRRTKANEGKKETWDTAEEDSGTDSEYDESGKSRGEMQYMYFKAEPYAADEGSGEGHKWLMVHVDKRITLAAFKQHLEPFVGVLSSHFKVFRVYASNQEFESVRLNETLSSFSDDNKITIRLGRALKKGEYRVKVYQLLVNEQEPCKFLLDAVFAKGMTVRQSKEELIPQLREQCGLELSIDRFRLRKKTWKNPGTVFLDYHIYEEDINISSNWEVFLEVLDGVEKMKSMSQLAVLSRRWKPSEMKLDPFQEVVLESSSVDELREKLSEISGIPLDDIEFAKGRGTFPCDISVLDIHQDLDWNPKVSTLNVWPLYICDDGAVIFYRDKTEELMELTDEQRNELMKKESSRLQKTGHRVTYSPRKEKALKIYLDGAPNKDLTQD
Summary of the method: as §1

USP48 = target: T3, USP48 (UniProt Q86UV5)
T3 sequence (whole entry): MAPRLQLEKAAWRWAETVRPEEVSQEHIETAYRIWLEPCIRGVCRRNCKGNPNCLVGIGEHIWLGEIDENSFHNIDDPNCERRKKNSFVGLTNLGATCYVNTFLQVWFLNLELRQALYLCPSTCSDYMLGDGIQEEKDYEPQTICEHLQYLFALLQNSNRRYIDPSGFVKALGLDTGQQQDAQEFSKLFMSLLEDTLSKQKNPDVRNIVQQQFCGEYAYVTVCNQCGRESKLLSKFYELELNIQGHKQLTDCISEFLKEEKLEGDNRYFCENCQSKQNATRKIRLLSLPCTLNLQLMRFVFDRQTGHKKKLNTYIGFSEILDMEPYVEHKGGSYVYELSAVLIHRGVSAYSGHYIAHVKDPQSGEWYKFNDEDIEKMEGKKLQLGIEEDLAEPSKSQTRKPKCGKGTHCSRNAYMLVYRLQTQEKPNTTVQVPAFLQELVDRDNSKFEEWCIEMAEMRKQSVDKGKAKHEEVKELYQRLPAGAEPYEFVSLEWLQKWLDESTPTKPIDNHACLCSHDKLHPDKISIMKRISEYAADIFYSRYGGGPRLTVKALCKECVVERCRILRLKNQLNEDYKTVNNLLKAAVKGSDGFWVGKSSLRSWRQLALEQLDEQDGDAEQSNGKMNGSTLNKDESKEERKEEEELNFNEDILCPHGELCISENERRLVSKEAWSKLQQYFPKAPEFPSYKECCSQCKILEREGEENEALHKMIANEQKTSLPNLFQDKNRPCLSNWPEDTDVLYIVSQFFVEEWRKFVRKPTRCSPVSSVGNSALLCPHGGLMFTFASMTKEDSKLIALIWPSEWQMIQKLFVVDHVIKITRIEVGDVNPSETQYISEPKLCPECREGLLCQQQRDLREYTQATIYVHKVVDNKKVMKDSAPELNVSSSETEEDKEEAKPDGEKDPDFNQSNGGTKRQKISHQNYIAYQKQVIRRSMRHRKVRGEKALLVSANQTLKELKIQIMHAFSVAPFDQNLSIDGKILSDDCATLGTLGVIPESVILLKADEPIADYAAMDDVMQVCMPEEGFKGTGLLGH
Summary of the method: as §1

USP5 = target: T4, USP5 (UniProt P45974)
T4 sequence (whole entry): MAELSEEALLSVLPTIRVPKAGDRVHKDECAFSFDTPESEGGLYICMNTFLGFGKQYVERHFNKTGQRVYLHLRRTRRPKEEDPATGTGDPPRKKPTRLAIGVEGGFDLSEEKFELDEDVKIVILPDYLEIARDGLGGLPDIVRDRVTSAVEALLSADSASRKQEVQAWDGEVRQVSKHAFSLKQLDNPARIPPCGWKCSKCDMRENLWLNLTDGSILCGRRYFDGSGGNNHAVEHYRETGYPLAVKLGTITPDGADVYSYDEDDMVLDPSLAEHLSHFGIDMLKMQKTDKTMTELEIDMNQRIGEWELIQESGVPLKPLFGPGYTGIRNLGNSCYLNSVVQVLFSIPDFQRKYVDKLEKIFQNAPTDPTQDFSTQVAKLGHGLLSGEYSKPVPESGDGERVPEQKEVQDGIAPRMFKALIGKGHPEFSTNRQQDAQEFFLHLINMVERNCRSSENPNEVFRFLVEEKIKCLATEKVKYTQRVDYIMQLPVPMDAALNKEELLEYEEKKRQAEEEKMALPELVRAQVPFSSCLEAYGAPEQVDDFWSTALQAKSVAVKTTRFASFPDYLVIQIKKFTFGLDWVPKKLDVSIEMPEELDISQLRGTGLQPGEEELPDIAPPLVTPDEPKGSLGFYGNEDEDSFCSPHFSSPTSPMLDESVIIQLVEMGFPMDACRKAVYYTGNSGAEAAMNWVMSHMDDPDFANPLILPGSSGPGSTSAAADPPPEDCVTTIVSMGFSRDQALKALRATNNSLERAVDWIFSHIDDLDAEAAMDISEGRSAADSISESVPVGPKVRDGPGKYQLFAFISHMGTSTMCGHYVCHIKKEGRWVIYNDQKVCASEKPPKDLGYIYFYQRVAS
Summary of the method: as §1

USP54 = USP54 (UniProt Q70EL1)
Summary of the method: as §1

USP7 = USP7 (UniProt Q93009)
Summary of the method: as §1

USP8 = target: T5, USP8 (UniProt P40818)
T5 sequence (whole entry): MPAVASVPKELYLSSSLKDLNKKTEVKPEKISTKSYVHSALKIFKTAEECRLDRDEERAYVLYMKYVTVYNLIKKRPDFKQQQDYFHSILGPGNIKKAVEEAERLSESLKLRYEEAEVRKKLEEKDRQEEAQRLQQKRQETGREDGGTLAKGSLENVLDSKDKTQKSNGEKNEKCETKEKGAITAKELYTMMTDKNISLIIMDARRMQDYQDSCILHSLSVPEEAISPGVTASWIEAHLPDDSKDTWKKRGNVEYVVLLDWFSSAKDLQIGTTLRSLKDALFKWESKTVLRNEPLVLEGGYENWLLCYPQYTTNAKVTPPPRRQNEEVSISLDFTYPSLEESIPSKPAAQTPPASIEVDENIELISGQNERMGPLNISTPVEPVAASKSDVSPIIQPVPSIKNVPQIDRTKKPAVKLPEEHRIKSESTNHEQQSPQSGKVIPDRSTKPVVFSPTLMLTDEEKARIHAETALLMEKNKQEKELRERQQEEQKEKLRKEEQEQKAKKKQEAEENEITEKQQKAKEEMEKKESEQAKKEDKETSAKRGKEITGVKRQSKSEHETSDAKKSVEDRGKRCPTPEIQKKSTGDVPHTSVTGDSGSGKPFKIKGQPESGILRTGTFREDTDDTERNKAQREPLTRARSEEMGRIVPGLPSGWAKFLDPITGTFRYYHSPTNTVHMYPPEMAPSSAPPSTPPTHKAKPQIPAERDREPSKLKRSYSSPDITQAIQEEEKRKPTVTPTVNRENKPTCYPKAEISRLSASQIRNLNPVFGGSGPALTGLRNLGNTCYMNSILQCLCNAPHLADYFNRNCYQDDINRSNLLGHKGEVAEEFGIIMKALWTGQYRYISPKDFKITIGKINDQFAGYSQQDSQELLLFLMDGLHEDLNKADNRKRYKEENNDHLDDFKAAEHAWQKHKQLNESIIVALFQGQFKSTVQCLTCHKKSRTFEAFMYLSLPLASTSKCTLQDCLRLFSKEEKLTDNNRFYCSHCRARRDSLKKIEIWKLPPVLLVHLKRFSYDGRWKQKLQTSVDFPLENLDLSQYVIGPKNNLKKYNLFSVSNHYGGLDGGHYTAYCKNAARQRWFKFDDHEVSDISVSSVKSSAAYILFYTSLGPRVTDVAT
Summary of the method: as §1

USP9X = USP9X (UniProt Q93008)
Summary of the method: as §1

UniProt O00487 = target: UniProt O00487
Summary of the method: as §1

Measured: log2 ratio of Biotin-Ahx-Ub-VS probe labelling

Sequence of USP54 (Q70EL1 whole entry): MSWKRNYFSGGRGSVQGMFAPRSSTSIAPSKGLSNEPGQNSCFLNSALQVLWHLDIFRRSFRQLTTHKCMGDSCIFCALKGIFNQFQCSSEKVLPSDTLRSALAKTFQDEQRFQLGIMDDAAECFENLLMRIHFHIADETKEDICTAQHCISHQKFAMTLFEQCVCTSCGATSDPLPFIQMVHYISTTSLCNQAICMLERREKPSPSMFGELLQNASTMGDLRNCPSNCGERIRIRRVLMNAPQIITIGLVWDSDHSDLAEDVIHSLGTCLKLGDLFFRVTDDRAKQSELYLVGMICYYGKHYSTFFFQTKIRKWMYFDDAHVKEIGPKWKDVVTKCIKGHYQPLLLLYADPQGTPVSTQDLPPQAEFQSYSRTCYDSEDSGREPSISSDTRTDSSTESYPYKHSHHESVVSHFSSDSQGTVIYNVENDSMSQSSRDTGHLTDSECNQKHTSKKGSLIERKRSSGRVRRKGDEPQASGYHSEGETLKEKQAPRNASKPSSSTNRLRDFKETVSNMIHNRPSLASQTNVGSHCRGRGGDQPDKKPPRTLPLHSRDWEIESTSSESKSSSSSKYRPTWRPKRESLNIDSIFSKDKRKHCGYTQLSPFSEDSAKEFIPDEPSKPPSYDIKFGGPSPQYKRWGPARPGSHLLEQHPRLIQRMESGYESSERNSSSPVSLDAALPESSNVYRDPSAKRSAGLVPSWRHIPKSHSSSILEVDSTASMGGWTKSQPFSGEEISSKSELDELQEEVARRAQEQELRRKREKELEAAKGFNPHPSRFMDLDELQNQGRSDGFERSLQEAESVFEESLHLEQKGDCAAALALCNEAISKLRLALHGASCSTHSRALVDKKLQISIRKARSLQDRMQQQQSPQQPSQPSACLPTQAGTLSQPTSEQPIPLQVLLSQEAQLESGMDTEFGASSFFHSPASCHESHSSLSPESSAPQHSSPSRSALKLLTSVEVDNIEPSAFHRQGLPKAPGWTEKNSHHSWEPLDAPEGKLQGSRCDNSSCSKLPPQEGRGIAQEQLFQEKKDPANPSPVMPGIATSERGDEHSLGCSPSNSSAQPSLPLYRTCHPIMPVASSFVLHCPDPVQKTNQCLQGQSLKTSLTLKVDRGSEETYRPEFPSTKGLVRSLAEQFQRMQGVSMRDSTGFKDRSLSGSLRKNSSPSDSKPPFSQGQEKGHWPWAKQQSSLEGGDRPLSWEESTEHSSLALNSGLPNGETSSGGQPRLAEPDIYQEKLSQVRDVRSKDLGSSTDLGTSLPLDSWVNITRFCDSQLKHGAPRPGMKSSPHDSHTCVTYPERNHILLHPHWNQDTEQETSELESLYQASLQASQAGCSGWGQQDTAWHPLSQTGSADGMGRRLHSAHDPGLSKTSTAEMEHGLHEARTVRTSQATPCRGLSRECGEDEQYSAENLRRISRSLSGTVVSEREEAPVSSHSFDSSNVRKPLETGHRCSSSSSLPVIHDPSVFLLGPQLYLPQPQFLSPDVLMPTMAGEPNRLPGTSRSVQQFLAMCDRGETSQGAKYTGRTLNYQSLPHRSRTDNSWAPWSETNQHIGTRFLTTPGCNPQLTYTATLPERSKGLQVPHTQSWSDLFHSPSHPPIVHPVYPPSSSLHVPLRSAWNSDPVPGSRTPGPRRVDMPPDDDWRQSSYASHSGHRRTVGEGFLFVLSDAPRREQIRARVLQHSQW
Sequence of USP7 (Q93009 whole entry, looked up): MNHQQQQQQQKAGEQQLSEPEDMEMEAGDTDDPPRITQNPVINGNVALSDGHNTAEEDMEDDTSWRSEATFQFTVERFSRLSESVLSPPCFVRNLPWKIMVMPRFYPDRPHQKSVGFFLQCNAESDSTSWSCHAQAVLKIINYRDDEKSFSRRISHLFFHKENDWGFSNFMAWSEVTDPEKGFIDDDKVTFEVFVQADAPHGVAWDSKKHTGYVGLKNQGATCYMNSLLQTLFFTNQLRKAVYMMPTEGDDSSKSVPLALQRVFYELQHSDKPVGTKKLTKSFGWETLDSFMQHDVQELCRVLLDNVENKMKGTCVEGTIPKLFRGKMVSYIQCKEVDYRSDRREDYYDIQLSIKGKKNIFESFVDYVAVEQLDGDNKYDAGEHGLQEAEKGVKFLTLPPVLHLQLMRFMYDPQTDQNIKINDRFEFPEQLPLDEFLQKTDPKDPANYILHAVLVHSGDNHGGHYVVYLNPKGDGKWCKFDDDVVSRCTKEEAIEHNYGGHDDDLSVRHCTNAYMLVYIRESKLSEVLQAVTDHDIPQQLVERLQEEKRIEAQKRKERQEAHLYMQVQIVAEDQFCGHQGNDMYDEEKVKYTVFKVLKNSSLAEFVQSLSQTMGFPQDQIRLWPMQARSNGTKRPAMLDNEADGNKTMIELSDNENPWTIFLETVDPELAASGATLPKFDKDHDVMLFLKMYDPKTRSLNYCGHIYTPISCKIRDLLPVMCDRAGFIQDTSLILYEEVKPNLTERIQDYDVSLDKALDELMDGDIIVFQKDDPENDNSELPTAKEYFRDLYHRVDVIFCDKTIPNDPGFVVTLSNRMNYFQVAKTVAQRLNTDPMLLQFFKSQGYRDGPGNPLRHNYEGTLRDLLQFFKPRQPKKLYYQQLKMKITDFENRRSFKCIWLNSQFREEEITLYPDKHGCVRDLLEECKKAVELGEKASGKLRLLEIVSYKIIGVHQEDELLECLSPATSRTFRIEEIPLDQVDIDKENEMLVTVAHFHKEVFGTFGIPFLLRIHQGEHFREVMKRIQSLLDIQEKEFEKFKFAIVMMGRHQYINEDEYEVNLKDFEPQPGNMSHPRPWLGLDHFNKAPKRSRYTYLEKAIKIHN
Sequence of UniProt O00487 (O00487 whole entry): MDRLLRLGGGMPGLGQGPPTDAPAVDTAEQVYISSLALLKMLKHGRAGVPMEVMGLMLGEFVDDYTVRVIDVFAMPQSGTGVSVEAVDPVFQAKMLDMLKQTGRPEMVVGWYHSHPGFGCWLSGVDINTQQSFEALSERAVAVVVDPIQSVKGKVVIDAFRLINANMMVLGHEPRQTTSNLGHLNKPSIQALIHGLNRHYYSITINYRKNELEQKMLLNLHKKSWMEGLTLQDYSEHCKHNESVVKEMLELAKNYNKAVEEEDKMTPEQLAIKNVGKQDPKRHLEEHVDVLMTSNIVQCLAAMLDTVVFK
Sequence of USP46 (P62068 whole entry): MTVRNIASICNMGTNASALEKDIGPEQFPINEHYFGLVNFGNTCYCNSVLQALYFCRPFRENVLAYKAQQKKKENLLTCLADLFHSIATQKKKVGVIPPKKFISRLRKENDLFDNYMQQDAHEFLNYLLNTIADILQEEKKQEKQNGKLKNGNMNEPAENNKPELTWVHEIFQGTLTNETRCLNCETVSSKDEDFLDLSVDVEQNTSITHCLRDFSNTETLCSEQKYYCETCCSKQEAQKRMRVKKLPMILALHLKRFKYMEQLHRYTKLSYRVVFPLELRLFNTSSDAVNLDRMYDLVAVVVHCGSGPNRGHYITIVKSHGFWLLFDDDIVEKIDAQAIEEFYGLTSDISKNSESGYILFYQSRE

O=C(CCl)NC1CCOc2ccccc21 (stereo not given)
inactive: USP42 0.184 | USP46 -0.506 | USP47 -0.268 | USP48 -0.603 | USP5 -0.575 | USP54 0.931 | USP7 -0.739 | USP8 -0.69 | USP9X -0.868 | UniProt O00487 0.0141
